Assay outcomes from PubChem.
Pf Dd2 growth: qHTS Primary assay for Inhibitors of Plasmodium falciparum Dd2 growth in vitro. P. falciparum Dd2 growth, SYBR Green, 72 h. Potency, µM (doses to about 28.9 µM), hits mostly inhibitors. hit rate 4.3% among 120,000; active = well fitted inhibition curve with a large enough effect; note: nearly all actives have a fitted effect of over 65% in size
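Readout: SYBR Green fluorescence, 485 nm excitation, 535 nm emission, after ~16 h lysis at 37C. Before that, Dd2-infected red cells (2.5% hematocrit) grew 72 h with compound, 29 uM top final concentration.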
Numbers stand for hits; – = inactive. The entries come from a sample that favours hits as a whole.

SMILES | Pf Dd2 growth
CCC1(N2CCN(C(=O)COc3ccc(Cl)cc3C)CC2)CCN(C(=O)NC)C1 (stereo unspecified) | –
Cc1ncc2c(c1CNC(=O)c1ccccc1F)CCN(C(=O)Cc1ccc(F)c(F)c1)C2 | –
CN1CCN(CCCNC(=O)C23CCCC=C2N(C2CCCC2)C(=O)CC3)CC1 (stereo unspecified) | –
Cc1cccc(Cn2c(SCc3ccc(C(=O)NCc4ccccc4F)cc3)nc3ccncc32)c1 | 11µM
CC(C)NC(=O)NCC1CCCN(Cc2ccc3c(c2)OCCO3)C1 (stereo unspecified) | –
CN1C(=O)C2(CCN(Cc3ccc(C(F)(F)F)cc3)C2)c2ccccc21 (stereo unspecified) | –
COc1cccc(C2C(C(=O)Nc3ccccc3)=C(C)Nc3nc(-c4ccccc4)nn32)c1OC (stereo unspecified) | –
CCOC(=O)COc1ccc(/C=C(\C#N)c2nc3ccc(C)cc3[nH]2)cc1OC | –
Cc1ccc(-c2cccc(CN3C4CCC3CN(C(=O)c3ccncc3)C4)c2)c(C)c1 | –
Cc1ccc(-n2ncc(C(=O)NCc3cccs3)c2C2CCN(C(=O)OC(C)(C)C)CC2)cc1 | –
CCC1Oc2ccc(NC(=O)c3ccccc3)cc2CN(Cc2cc(F)cc(F)c2)C1=O (stereo unspecified) | –
CCC(=O)N1CCc2cc(Br)cc(S(=O)(=O)N3CCC(C(=O)Nc4ccc(OC)cc4)CC3)c21 | –
CN1C(=O)CS(=O)(=O)C12CCN(C(=O)COc1ccccc1)CC2 | –
O=C(c1cccc(Cl)c1)N1CCn2c(nnc2-c2ccccc2)C1 | –
COc1ccc(C2C(C(=O)Nc3ccccc3)=C(C)Nc3nc(-c4ccccc4)nn32)c(OC)c1 (stereo unspecified) | –
Cc1cc2ncc(C(=O)NCc3cccs3)cn2n1 | –
CC(C)NC(=O)OC[C@H]1C[C@@H]2CCN1C[C@@H]2c1cc(-c2ccc3ccccc3c2)nn1C | –
CCn1c(=O)n(CC)c2cc(N3CCCCC3)c(NC(=O)Nc3cc(C)cc(C)c3)cc21 | 10µM
Cc1ccccc1N1Cc2c(ncnc2N2CCN(c3ncccn3)CC2)N(C)CC1=O | –
Cc1cnc(CCNC(=O)C2CCCC2)n1Cc1ccc(F)cc1 | –
O=S(=O)(c1cccc(Cl)c1)n1c(/C=C/c2ccccc2Cl)nc2ccccc21 | –
COc1ccc(-c2cc([C@H]3CN4CC[C@H]3C[C@@H]4CNC(=O)c3ccco3)n(C)n2)cc1 | –
O=C(c1cc(Br)cn2ccnc12)N1CCC(N2CCCNC2=O)CC1 | –
CCCN1CCN(c2cc3c(cc2F)c(=O)c(S(=O)(=O)c2ccc(Cl)cc2)cn3C)CC1 | 10µM
Cc1ccc(CN2CCCCCCNC(=O)CC2c2ccccc2)s1 (stereo unspecified) | 8.9µM
SMILES | Pf Dd2 growth
O=C1Nc2ccccc2C12CCN(Cc1ccsc1)CC2 | –
O=C1Nc2ccccc2C12CCN(Cc1cncs1)CC2 | –
CN1C(=O)C2(CCN(C(=O)c3ccc(Cl)cc3)C2)c2ccccc21 (stereo unspecified) | –
O=C(C1CC1)N1CCc2cc(Br)cc(S(=O)(=O)N3CCN(c4ccccc4)CC3)c21 | –
O=C1NCCCCCCN(Cc2ccncc2)[C@@H]2CN(S(=O)(=O)c3cccnc3)CC[C@H]12 | –
COc1ccc(C(=O)N2CCC3(CC2)C(=NC2CCCCC2)NC(=O)N3c2cc(F)cc(F)c2)cc1 | –
CCOC(=O)c1sc(NC(=O)c2cc3nc(-c4ccc(Br)cc4)cc(C(F)(F)F)n3n2)c(C(=O)OCC)c1C | –
CC(=O)Nc1ccc(CN2CCC3(CC(Cc4ccccc4)=NO3)C2)cc1 (stereo unspecified) | –
CCCC(=O)N1Cc2ccccc2CC2(CCCN2Cc2ccncc2)C1 (stereo unspecified) | 8.9µM
Cc1ccc(-n2ncc(C(=O)NCCCN3CCCCC3)c2C2CCN(C(=O)OC(C)(C)C)CC2)c(C)c1 | 8.9µM
Cn1cc(S(=O)(=O)c2ccccc2)c(=O)c2cc(F)c(N3CCCCCC3)cc21 | 8.91µM
Cc1nc(-c2cccs2)cc([C@H]2CN3CC[C@H]2C[C@@H]3CNC(=O)N2CCOCC2)n1 | –
Cc1cc(C(=O)N2CCCC(c3nn(C)c(=O)n3Cc3ccccc3)C2)n(C)n1 (stereo unspecified) | –
Cc1ccc(NS(=O)(=O)c2ccc3[nH]c(=O)ccc3c2)cc1N(C)C | –
CC(C)CN1CC(C(=O)N(Cc2nccn2C)C2CC2)CC1=O (stereo unspecified) | –
COc1ccc(-c2cnc3[nH]cc(CC(=O)Nc4cccc(N(C)C)c4)c3c2)cc1 | –
Cc1ccsc1CN1CCCCCNC(=O)CC1c1ccccc1 (stereo unspecified) | 7.1µM
O=C(NCc1ccccc1F)c1cc2n(n1)CC(c1ccc(Cl)cc1)OC2 (stereo unspecified) | –
COc1ccc(-c2nn(C)c3sc(C(=O)N4CCN(c5cccc(Cl)c5)CC4)cc23)cc1OC | –
CNCc1cn(C[C@H]2CC3CCN2C[C@@H]3C(=O)NCc2ccccc2)nn1 (stereo partly specified) | –
Cc1ccc(CN2CCC([C@@H]3CNC[C@H]3CO)CC2)s1 | –
CS(=O)(=O)N1CCC2(CC1)CN(C(=O)c1ccc(Cl)cc1)CCO2 | –
CCOc1ccc(NC(=O)Cn2cc(C(=O)c3ccc(CC)cc3)c(=O)c3cc(OC)c(OC)cc32)cc1 | –
CCCS(=O)(=O)c1c(S(=O)(=O)CCC)c2cc(C(C)(C)C)ccn2c1C(=O)c1ccccc1 | 2.51µM
Cc1ccc(CN2CCC(CNC(=O)Nc3ccc(Cl)cc3)C2)cc1 (stereo unspecified) | –
SMILES | Pf Dd2 growth
Cc1cc(F)ccc1NC(=O)c1csc2c1CCC(C)C2 (stereo unspecified) | 4.47µM
O=C1CC(c2ccccc2)N(C(=O)c2cccs2)CCCCCN1 (stereo unspecified) | –
CN(Cc1ccccc1)C(=O)[C@H]1O[C@H](CCN2CCN(c3ccccc3)CC2)CC[C@@H]1O | 4.5µM
Cc1ccc(CN2CCC(CNC(=O)Nc3ccccc3F)CC2)cc1 | –
CCn1cc(S(=O)(=O)NCCc2ncc(C)n2Cc2ccc(F)cc2)cn1 | 6.31µM
O=C(Nc1cccc(C(F)(F)F)c1)OC[C@H]1C[C@@H]2CCN1C[C@@H]2c1cc(C2CCCC2)nc(-c2ccncc2)n1 | 2.5µM
O=C1Nc2ccccc2C12CCN(Cc1cccnc1)C2 (stereo unspecified) | –
COc1ccc(CN2CCCCC23Cc2ccccc2CN(C(C)=O)C3)cc1 (stereo unspecified) | –
CCCNC(=O)N1CCC2(CC1)N(C)C(=O)CS2=O (stereo unspecified) | –
COc1ccc(-c2noc(N3CCC(C(=O)N4CCN(c5cccc(C)c5C)CC4)CC3)n2)cc1 | –
Cn1nc(-c2ccc3ccccc3c2)cc1[C@H]1CN2CC[C@H]1C[C@@H]2COC(=O)Nc1cccc(C(F)(F)F)c1 | –
CN1C(=O)C2(CCN(Cc3cccc4ccccc34)C2)c2ccccc21 (stereo unspecified) | 13µM
CCN(CC)C[C@H]1CN2CC[C@H]1C[C@@H]2CNS(=O)(=O)c1ccccc1 | –
O=C(Nc1ccc(F)cc1F)c1cc2ccc3cccnc3c2[nH]1 | –
